Experimental data taken from PubChem BioAssay (Tox21).
“And” between values parts separate entries of the source, which are not always exact repeats. Equal values may be shown once. Results filed as inconclusive are left out. Where a call stands in place of a potency, no number is given. Where a structure was tested more than once in an assay, its records may differ in their call. The source made the active and inactive calls. Unless noted, the call rests on the fitted dose curve.

Tests used:
[1] = qHTS assay to identify small molecule agonists of the sonic hedgehog signaling (Shh) pathway (AID 1259368);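 further: NIH/3T3-derived 3T3Gli1-Luc cells carrying a stable Gli1-driven firefly luciferase reporter; series mostly up to about 92 µM; nearly all actives have a fitted effect of over 15% in size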
Procedure, shortened: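 Following a 24 hr incubation with DMSO-dissolved compounds at 37 C, 5% CO2, Gli1-Luc NIH/3T3-derived cells received luciferase reagent for 30 min at room temperature prior to luminescence measurement.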

[2] = qHTS assay to identify small molecule antagonists of the sonic hedgehog signaling (Shh) pathway (AID 1259369); further: nearly all actives have a fitted effect of over 45% in size; further: potency means the concentration at half of the fitted maximal effect
Procedure, shortened: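 Read-out is luminescence from a firefly luciferase gene controlled by the Gli1 response element, in 3T3Gli1-Luc cells pre-incubated 4hr then exposed to compounds and conditioned medium for 24hr.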

[3] = target: Estrogen receptor beta (Homo sapiens) (UniProt Q92731); test: qHTS assay to identify small molecule agonists of the estrogen receptor beta (ER-beta) signaling pathway (AID 1259377; active means well fitted activation curve with a large enough effect in the signal ratio in the repeat runs, not every such curve was filed as active; the % refers to the signal ratio)
Procedure, shortened: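 ER-beta-UAS-bla HEK293T cells in medium with 2% charcoal-stripped FBS were exposed to compounds for 16 h at 37C. Beta-lactamase reporter activity was read as fluorescence after 2 h with LiveBLAzer B/G FRET substrate at room temperature.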

[4] = target: Estrogen receptor beta (Homo sapiens) (UniProt Q92731); test: qHTS assay to identify small molecule antagonists of the estrogen receptor beta (ER-beta) signaling pathway (AID 1259378; active means well fitted inhibition curve with a large enough effect in the signal ratio in the repeat runs, not every such curve was filed as active; the % refers to the signal ratio)
Procedure, shortened: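 ER-beta-UAS-bla HEK293T cells in 2% charcoal-stripped FBS medium treated with compound plus 1nM final 17-beta-estradiol for 16 hr at 37C. Beta-lactamase reporter read by FRET substrate fluorescence after 2 hours at room temperature.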

[5] = qHTS assay to identify small molecule agonists of the androgen receptor (AR) signaling pathway in the presence of an antagonist - cell viability counter screen (AID 1259379; active means well fitted curve in the direction sought with a large enough effect in the repeat runs; an effect the other way counts as inactive or inconclusive;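 further: MDA-kb2 human breast cancer cells carrying an MMTV luciferase reporter; series mostly up to about 92 µM; nearly all actives have a fitted effect of over 25% in size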)
Procedure, shortened: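 Each compound was tested at 15 concentrations on MDA-kb2 cells in the presence of 3.0uM nilutamide. Viability was measured by CellTiter-Fluor fluorescence after a 16 hr incubation at 37C in a CO2-free atmosphere.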

[6] = qHTS assay to identify small molecule antagonists of the estrogen receptor beta (ER-beta) signaling pathway - cell viability counter screen (AID 1259382; active means well fitted curve in the direction sought with a large enough effect in the repeat runs; an effect the other way counts as inactive or inconclusive; further: series mostly up to about 92 µM; nearly all actives have a fitted effect of over 55% in size)
Procedure, shortened: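 CellTiter-Glo ATP luminescence measured after the LiveBLAzer read in the same wells; ER-beta-UAS-bla HEK293T cells, 16 hr compound treatment with 1nM 17-beta-estradiol agonist at 37C, 5% CO2.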

[7] = qHTS assay to identify small molecule agonists or antagonists of the thyroid stimulating hormone receptor (TSHR) signaling pathway - wild type cell line counter screen (AID 1259384)
Procedure, shortened: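 Wild-type Hek293 cells, 800/well, 18 h at 37C, then compound with Ro20-1724 for 30 min RT. cAMP by HTRF (cAMP-d2/anti-cAMP cryptate), 1 h RT, fluorescence read. 15 concentrations, triplicates.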

[8] = target: Thyrotropin receptor (Homo sapiens) (UniProt P16473); test: qHTS assay to identify small molecule antagonists of the thyroid stimulating hormone receptor (TSHR) signaling pathway (AID 1259385); further: nearly all actives have a fitted effect of over 20% in size
Procedure, shortened: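 TSHR-HEK293 cells (800/well) plated 18 h, then compounds with Ro20-1724 and TSH at 1.5 ng/mL final, 30 min at room temperature. cAMP quantified by HTRF (cAMP-d2/anti-cAMP-cryptate, 1 h); 15 concentrations in triplicate.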

[9] = qHTS assay to identify small molecule agonists of the estrogen receptor alpha (ER-alpha) signaling pathway in the presence of an antagonist - cell viability counter screen (AID 1259386; active means well fitted curve in the direction sought with a large enough effect in the repeat runs; an effect the other way counts as inactive or inconclusive;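 further: series mostly up to about 92 µM; cells exposed to compounds for 22 h at 37 °C before the viability read; nearly all actives have a fitted effect of over 30% in size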)
Procedure, shortened: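 Using estrogen-depleted VM7Luc4E2 cells, the 15-concentration compound series was applied together with 10.0nM ICI-182,780 and incubated 22hr at 37C/5% CO2. Cell viability was then scored by CellTiter-Fluor.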

[10] = target: Progesterone receptor (Homo sapiens) (UniProt P06401); test: qHTS assay to identify small molecule agonists of the progesterone receptor (PR) signaling pathway (AID 1346784); further: nearly all actives have a fitted effect of over 30% in size
Procedure, shortened: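 PR-UAS-bla HEK 293T cells (beta-lactamase reporter under UAS) in 2% charcoal-stripped FBS, dosed with 23 nL compound after 6 hr, incubated 16hr at 37C. LiveBLAzer B/G FRET substrate added, fluorescence read after 2 hours.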

[11] = target: Progesterone receptor (Homo sapiens) (UniProt P06401); test: qHTS assay to identify small molecule antagonists of the progesterone receptor (PR) signaling pathway (AID 1346795; active means well fitted inhibition curve with a large enough effect in the signal ratio in the repeat runs, not every such curve was filed as active; the % refers to the signal ratio; further: potency means the concentration at half of the fitted maximal effect)
Procedure, shortened: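 PR-UAS-bla HEK293T cells with beta-lactamase reporter under UAS control, in 2% charcoal-stripped FBS, treated with compounds plus 1 nM promegestone (R5020, final) for 16 hr at 37C. Read-out: FRET beta-lactamase substrate fluorescence after 2 hr at room temperature.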

[12] = qHTS assay to identify small molecule antagonists of the progesterone receptor (PR) signaling pathway - cell viability counter screen (AID 1346798; active means well fitted curve in the direction sought with a large enough effect in the repeat runs; an effect the other way counts as inactive or inconclusive; further: series mostly up to about 92 µM; nearly all actives have a fitted effect of over 50% in size)
Procedure, shortened: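 PR-UAS-bla HEK293T cells, 3,000/well in 2% charcoal-stripped FBS medium, dosed with compounds plus R5020 agonist and incubated 16 h at 37C. Viability then measured in the same wells by CellTiter-Glo luminescence after 30 min at RT.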

[13] = qHTS assay to identify small molecule agonists of the progesterone receptor (PR) signaling pathway - cell viability counter screen (AID 1346799); further: nearly all actives have a fitted effect of over 45% in size
Procedure, shortened: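 Counter screen in the PR-UAS-bla HEK293T wells (2% charcoal-stripped FBS, 16 h compound exposure at 37 C) after the bla read. CellTiter-Glo added, 30 min at room temperature, luminescence read as cell viability.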

[14] = qHTS assay to identify small molecule antagonists of the TGF-beta/Smad signaling pathway - cell viability counter screen (AID 1346824; active means well fitted curve in the direction sought with a large enough effect in the repeat runs; an effect the other way counts as inactive or inconclusive; further: nearly all actives have a fitted effect of over 50% in size)
Procedure, shortened: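 SBE-bla HEK 293T cells, incubated overnight, then compound plus 0.25 ng/mL TGF-beta1 (stock added) for 5 hr at 37 C. Viability was read in the same wells by CellTiter-Glo luminescence after 30 min at room temperature.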

[15] = qHTS assay to identify small molecule agonists of the TGF-beta/Smad signaling pathway - cell viability counter screen (AID 1346829; active means well fitted curve in the direction sought with a large enough effect in the repeat runs; an effect the other way counts as inactive or inconclusive; further: top concentration of the series differs between compounds; nearly all actives have a fitted effect of over 45% in size)
Procedure, shortened: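 After overnight seating at 37 C and 5% CO2, reporter cells got compounds for 5 hr and FRET substrate for 2 hr; cell viability then came from CellTiter-Glo luminescence.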

[16] = qHTS assay to identify small molecule agonists of the TGF-beta/Smad signaling pathway (AID 1346859; active means well fitted activation curve with a large enough effect in the signal ratio in the repeat runs, not every such curve was filed as active; the % refers to the signal ratio; further: series mostly up to about 77 µM)
Procedure, shortened: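 SBE-bla HEK293T cells plated overnight, then compound exposure for 5 h at 37 C. Beta-lactamase reporter read with LiveBLAzer B/G FRET substrate after 2 h at room temperature, fluorescence at 405 nm excitation, 460/530 nm emission.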

[17] = target: Thyrotropin-releasing hormone receptor (Homo sapiens) (UniProt P34981); test: qHTS assay to identify small molecule antagonists of the thyrotropin-releasing hormone receptor (TRHR) signaling pathway (AID 1346877; active means well fitted inhibition curve with a large enough effect in the repeat runs, not every such curve was filed as active; further: series mostly up to about 51 µM)
Procedure, shortened: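 Calcium signal in dye-loaded TRHR/HEK293 cells; compounds added 5 min before TRH (1 nM final); fluorescence monitored 3 min at 1 s steps.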

[18] = qHTS assay to identify small molecule agonists of the estrogen receptor beta (ER-beta) signaling pathway - cell viability counter screen (AID 1259380; active means well fitted curve in the direction sought with a large enough effect in the repeat runs; an effect the other way counts as inactive or inconclusive; further: nearly all actives have a fitted effect of over 30% in size)
Procedure, shortened: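 Compounds dissolved in DMSO were pin-transferred onto ER-beta-UAS-bla HEK293T cells that had settled 6 hr, and exposure ran 16 hr at 37C. Following the reporter read, CellTiter-Glo luminescence after 30 min at room temperature indicated cytotoxicity.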

[19] = target: Estrogen receptor (Homo sapiens) (UniProt P03372); test: qHTS assay to identify small molecule agonists of the estrogen receptor alpha (ER-alpha) signaling pathway in the presence of an antagonist (AID 1259383); further: nearly all actives have a fitted effect of over 15% in size; further: potency means the concentration at half of the fitted maximal effect; on activation: top concentration of the series differs between compounds
Procedure, shortened: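 Luminescent ERE-luciferase reporter, VM7Luc4E2 cells (endogenous ER-alpha); 10.0nM ICI-182,780 final; 15-point compound titration; 22hr at 37C; ONE-Glo, 30min RT.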

[20] = target: Androgen receptor (Homo sapiens) (UniProt P10275); test: qHTS assay to identify small molecule agonists of the androgen receptor (AR) signaling pathway in the presence of an antagonist (AID 1259381); further: nearly all actives have a fitted effect of over 15% in size
Procedure, shortened: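 Plated MDA-kb2 cells (3,000/well) were pre-incubated 5hr, given nilutamide (3.0uM final) or buffer, then dosed with compounds in DMSO at 15 concentrations. Luciferase activity was quantified by luminescence after 16hr at 37C.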

Chain of Estrogen receptor (Homo sapiens) (P03372 whole entry, looked up): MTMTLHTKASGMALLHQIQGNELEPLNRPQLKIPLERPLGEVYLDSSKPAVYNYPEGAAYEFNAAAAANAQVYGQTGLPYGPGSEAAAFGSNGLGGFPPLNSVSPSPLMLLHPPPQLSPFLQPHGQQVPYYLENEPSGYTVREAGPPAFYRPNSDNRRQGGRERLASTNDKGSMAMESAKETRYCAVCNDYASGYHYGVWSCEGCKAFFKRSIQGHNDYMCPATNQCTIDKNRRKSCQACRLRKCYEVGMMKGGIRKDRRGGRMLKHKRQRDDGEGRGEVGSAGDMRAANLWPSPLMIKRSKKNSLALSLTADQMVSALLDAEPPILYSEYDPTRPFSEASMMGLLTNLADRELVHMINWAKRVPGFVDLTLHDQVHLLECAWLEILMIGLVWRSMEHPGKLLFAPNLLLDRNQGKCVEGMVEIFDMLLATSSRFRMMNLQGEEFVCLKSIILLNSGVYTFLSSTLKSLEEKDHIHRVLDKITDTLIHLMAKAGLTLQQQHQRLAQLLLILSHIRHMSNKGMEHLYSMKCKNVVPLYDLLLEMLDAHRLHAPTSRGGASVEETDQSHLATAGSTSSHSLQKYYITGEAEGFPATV
Chain of Androgen receptor (Homo sapiens) (P10275 whole entry, looked up): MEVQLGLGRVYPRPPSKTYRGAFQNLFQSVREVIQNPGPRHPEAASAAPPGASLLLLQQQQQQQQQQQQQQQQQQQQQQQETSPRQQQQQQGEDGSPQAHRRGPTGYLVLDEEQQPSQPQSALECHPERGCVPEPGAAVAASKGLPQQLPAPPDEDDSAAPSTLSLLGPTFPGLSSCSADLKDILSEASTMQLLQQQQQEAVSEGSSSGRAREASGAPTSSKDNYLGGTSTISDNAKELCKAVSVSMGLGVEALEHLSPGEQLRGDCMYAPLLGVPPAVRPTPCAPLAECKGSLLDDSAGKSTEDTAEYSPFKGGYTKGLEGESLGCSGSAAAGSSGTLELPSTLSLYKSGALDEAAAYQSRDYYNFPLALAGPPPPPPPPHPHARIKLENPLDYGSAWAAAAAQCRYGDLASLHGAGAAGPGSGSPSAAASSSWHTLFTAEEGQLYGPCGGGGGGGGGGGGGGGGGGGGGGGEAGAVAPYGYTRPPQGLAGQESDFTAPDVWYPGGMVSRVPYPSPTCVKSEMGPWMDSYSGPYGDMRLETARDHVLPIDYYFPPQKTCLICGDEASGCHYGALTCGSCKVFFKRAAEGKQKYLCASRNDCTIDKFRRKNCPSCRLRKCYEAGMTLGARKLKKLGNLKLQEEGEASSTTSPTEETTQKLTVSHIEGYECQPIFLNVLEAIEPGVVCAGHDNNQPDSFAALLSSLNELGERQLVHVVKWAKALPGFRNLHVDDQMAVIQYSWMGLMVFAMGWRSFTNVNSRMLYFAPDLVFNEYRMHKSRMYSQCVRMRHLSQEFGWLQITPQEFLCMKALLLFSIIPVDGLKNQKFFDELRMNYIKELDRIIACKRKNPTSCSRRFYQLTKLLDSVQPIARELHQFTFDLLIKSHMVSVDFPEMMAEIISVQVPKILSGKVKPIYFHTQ
Chain of Thyrotropin receptor (Homo sapiens) (P16473 whole entry, looked up): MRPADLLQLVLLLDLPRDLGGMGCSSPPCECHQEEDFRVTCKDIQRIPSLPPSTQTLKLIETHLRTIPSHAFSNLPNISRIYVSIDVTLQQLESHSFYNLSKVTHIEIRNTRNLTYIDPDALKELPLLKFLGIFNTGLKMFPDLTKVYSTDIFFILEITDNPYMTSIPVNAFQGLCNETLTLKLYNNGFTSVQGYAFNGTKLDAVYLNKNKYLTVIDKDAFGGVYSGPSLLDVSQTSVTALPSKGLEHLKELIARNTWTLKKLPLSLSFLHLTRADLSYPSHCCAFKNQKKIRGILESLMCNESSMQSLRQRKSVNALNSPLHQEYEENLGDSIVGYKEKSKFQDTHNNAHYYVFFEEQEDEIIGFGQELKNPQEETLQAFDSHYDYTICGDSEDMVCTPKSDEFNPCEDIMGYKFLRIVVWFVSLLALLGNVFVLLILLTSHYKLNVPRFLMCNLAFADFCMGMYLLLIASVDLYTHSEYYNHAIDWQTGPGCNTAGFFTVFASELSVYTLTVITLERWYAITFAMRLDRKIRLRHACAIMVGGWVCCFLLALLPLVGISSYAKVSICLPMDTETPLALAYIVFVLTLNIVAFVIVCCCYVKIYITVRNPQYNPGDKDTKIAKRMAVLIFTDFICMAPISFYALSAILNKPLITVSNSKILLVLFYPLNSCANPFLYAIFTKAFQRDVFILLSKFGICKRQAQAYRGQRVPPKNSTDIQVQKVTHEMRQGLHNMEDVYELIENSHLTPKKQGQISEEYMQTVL
Chain of Estrogen receptor beta (Homo sapiens) (Q92731 whole entry, looked up): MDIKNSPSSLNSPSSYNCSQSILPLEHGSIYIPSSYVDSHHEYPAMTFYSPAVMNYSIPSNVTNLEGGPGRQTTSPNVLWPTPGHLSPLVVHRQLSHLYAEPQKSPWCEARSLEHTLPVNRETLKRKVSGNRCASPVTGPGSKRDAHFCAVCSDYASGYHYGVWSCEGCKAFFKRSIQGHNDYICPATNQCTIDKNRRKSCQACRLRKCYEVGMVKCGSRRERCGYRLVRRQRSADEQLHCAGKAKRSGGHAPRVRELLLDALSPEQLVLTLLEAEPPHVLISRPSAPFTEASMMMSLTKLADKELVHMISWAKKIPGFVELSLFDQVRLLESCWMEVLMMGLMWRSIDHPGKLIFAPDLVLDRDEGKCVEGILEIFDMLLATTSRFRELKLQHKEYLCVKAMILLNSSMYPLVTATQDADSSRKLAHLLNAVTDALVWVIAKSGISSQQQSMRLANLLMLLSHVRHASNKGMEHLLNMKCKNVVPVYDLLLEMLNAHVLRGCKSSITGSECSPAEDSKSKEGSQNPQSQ
Chain of Progesterone receptor (Homo sapiens) (P06401 whole entry, looked up): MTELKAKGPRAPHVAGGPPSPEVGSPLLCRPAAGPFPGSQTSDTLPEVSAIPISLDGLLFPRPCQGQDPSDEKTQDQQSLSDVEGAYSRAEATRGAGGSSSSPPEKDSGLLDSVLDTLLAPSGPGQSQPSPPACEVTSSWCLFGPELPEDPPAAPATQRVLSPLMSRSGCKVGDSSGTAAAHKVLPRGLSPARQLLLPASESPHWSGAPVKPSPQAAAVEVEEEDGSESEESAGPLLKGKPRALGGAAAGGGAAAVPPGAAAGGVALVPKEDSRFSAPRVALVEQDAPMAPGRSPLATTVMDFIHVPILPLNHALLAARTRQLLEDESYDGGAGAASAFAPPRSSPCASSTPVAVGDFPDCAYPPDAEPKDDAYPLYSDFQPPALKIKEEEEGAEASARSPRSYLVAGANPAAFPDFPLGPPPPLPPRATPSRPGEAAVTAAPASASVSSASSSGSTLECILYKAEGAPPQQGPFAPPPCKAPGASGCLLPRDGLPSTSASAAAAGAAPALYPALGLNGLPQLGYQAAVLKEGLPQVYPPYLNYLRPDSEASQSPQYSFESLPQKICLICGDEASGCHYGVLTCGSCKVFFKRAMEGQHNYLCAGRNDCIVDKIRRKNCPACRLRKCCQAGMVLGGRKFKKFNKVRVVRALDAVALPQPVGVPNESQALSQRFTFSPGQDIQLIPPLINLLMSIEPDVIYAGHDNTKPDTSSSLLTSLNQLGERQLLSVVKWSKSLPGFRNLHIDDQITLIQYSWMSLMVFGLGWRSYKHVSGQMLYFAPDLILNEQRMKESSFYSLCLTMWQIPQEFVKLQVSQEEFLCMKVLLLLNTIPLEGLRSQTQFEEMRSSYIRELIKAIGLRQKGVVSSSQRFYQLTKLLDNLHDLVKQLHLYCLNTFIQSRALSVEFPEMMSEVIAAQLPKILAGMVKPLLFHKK
Chain of Thyrotropin-releasing hormone receptor (Homo sapiens) (P34981 whole entry, looked up): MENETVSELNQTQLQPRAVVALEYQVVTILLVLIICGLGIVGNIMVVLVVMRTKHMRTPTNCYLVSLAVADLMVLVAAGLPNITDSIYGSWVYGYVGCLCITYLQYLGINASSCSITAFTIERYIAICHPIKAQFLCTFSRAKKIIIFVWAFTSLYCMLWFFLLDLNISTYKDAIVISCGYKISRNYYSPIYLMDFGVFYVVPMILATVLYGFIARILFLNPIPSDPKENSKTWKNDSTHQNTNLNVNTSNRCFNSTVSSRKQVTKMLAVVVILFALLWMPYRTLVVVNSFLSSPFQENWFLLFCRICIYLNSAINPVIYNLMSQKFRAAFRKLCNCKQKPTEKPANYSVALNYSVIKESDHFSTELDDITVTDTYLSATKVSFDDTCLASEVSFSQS

SMILES | outcome [1] | Potency [2] | Potency [3] | Potency [4] | Potency [5] | Potency [6] | outcome [7] | outcome [8] | Potency [9] | Potency [10] | Potency [11] | Potency [12] | Potency [13] | Potency [14] | Potency [15] | outcome [16] | outcome [17] | Potency [18] | Potency [19] | Potency [20]
Cc1ccc(N)c(S(=O)(=O)O)c1 | inactive | inactive | inactive | inactive | inactive | inactive | inactive | inactive | inactive | inactive | inactive | inactive | inactive | inactive | inactive | inactive | inactive | – | – | –
COC(=O)Nc1nc2ccc(Sc3ccccc3)cc2[nH]1 | inactive | 1.93 µM (active) and 2.66 µM (active) | – | – | inactive | inactive | inactive | inactive | inactive | inactive | – | inactive | – | – | inactive | inactive | inactive | inactive | – | –
CC(C)(N=C=O)c1cccc(C(C)(C)N=C=O)c1 | inactive | inactive | – | – | inactive | inactive | inactive | inactive | inactive | inactive | inactive | inactive | inactive | – | inactive | inactive | inactive | – | – | –
CCOC(=O)[C@H](CCc1ccccc1)N[C@@H](C)C(=O)N1Cc2ccccc2C[C@H]1C(=O)O | inactive | inactive and 16.8 µM (active) | inactive | inactive | inactive | inactive | – | – | inactive | inactive | – | inactive | inactive | inactive | inactive | inactive | – | – | inactive | –
CCCCCCCCCC(=O)O | inactive | inactive | – | – | inactive | inactive | inactive | inactive | inactive | inactive | inactive | inactive | inactive | inactive | inactive | inactive | inactive | inactive | – | inactive
CCCCCCCCCCC=CC1CC(=O)OC1=O (stereo not drawn) | inactive | inactive | – | – | inactive | inactive | inactive | inactive | inactive | inactive | inactive | inactive | inactive | inactive | inactive | inactive | – | – | – | –
OC[C@@H](O)[C@@H](O)[C@H](O)[C@@H](O)CO | inactive | inactive | – | – | inactive | inactive | inactive | inactive | inactive | inactive | inactive | inactive | inactive | inactive | inactive | inactive | – | – | inactive | –
Oc1c(Cl)cc(Cl)c(Cl)c1Cl | inactive | 48.6 µM (active) | inactive | – | inactive | – | inactive | inactive | inactive | – | inactive | inactive | – | inactive | inactive | inactive | inactive | – | inactive | –
Cc1cc(=O)[nH]c(C(C)C)n1 | inactive | inactive | – | inactive | inactive | inactive | inactive | inactive | inactive | inactive | inactive | inactive | inactive | inactive | inactive | inactive | inactive | inactive | inactive | inactive
CC(C)Cc1ccccc1 | inactive | inactive | – | – | inactive | inactive | inactive | inactive | inactive | inactive | inactive | inactive | inactive | inactive | inactive | inactive | inactive | inactive | inactive | –
Cc1cc(Cc2ccc(N)c(C)c2)ccc1N | inactive | inactive | inactive | inactive | inactive | inactive | – | – | inactive | inactive | – | inactive | inactive | inactive | inactive | inactive | inactive | – | – | –
c1ccc2[nH]cnc2c1 | inactive | inactive | – | – | inactive | inactive | – | – | inactive | inactive | inactive | – | inactive | – | inactive | inactive | inactive | – | – | –
CN(C)c1cccc(O)c1 | inactive | inactive | inactive | inactive | inactive | inactive | inactive | inactive | inactive | inactive | inactive | inactive | inactive | inactive | inactive | inactive | inactive | – | – | –
CC1(C)CC(N=C=O)CC(C)(CN=C=O)C1 (stereo not drawn) | inactive | inactive | – | – | inactive | inactive | inactive | inactive | inactive | inactive | inactive | inactive | inactive | inactive | inactive | inactive | inactive | inactive | inactive | –
COCC(C)O (stereo not drawn) | inactive | inactive | – | – | inactive | inactive | inactive | inactive | inactive | inactive | inactive | inactive | inactive | inactive | inactive | inactive | inactive | – | inactive | –
CC[Si](OC(C)=O)(OC(C)=O)OC(C)=O | inactive | inactive | – | – | inactive | inactive | inactive | inactive | inactive | inactive | inactive | inactive | inactive | – | inactive | inactive | inactive | – | inactive | –
CC1=C(CC(=O)O)c2cc(F)ccc2/C1=C\c1ccc(S(C)=O)cc1 (stereo not drawn) | inactive | inactive | inactive | inactive | inactive | inactive | inactive | inactive | inactive | inactive | inactive | inactive | inactive | inactive | inactive | – | – | – | – | –
Oc1ccc(OCc2ccccc2)cc1 | inactive | – | inactive | inactive | inactive | inactive | inactive | inactive | inactive | inactive | 18.9 µM (active) | inactive | inactive | inactive | inactive | inactive | inactive | inactive | 15 µM (active) and inactive | inactive
